According to the supplement of paper PMC12645437, “Orthogonal IMiD-Degron Pairs Induce Selective Protein Degradation in Cells” (ACS Chemical Biology, 2025):
The full ranking holds about 8,300 sequences; the median of “log2 fold change of degron read counts, EGFP-low vs EGFP+ sorted cells (limma voom), compound-induced degradation” is about -1.1, and the highest 2% start at about 3.2. This is one part of a sample in which the highest values are shown more often than they occur.

T1: CRBN, Q96SW2
T1 chain: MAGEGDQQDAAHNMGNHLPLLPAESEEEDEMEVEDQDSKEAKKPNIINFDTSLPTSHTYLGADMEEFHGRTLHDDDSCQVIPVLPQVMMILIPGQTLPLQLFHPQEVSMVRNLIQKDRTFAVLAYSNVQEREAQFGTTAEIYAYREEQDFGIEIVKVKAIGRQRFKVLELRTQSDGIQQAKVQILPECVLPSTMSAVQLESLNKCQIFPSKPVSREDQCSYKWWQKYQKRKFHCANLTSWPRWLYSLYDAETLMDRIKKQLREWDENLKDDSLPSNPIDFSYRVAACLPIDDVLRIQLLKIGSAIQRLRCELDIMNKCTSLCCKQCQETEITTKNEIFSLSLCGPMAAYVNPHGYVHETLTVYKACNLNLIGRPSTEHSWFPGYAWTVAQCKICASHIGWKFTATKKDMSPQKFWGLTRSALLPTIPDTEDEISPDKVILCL

B1: 46F_47L_49P_50I_52G_53A_54P_55F_67L_, Q9UKT9 (peptide)
chain: FLCPICGAPFTQKGNLLRHIKL
B2: 46F_47C_49P_50I_52G_53A_54D_55F_67L_, Q9UKT9 (peptide)
chain: FCCPICGADFTQKGNLLRHIKL
B3: 46F_47Y_49P_50I_52G_53A_54K_55F_67L_, Q9UKT9 (peptide)
chain: FYCPICGAKFTQKGNLLRHIKL
B4: 46F_47Y_49P_50I_52G_53A_54P_55F_67L_, Q9UKT9 (peptide)
chain: FYCPICGAPFTQKGNLLRHIKL
B5: 46F_47C_49P_50I_52G_53A_54P_55F_67L_, Q9UKT9 (peptide)
chain: FCCPICGAPFTQKGNLLRHIKL
B6: 46F_47V_49P_50I_52G_53A_54P_55F_67L_, Q9UKT9 (peptide)
chain: FVCPICGAPFTQKGNLLRHIKL
B7: 46F_47D_49P_50I_52G_53A_54P_55F_67L_, Q9UKT9 (peptide)
chain: FDCPICGAPFTQKGNLLRHIKL
B8: 46F_47C_49N_50I_52G_53A_54P_55F_67L_, Q9UKT9 (peptide)
chain: FCCNICGAPFTQKGNLLRHIKL
B9: 46F_47Y_49P_50I_52G_53A_54D_55F_67L_, Q9UKT9 (peptide)
chain: FYCPICGADFTQKGNLLRHIKL
B10: 46F_47C_49D_50I_52G_53A_54M_55F_67L_, Q9UKT9 (peptide)
chain: FCCDICGAMFTQKGNLLRHIKL
B11: 46F_47W_49N_50V_52G_53A_54C_55F_67L_, Q9UKT9 (peptide)
chain: FWCNVCGACFTQKGNLLRHIKL
B12: 46F_47Y_49N_50Q_52G_53H_54A_55F_67L_, Q9UKT9 (peptide)
chain: FYCNQCGHAFTQKGNLLRHIKL
B13: 46F_47L_49D_50I_52G_53A_54S_55F_67L_, Q9UKT9 (peptide)
chain: FLCDICGASFTQKGNLLRHIKL
B14: 46F_47N_49D_50I_52G_53A_54E_55F_67L_, Q9UKT9 (peptide)
chain: FNCDICGAEFTQKGNLLRHIKL
B15: 46F_47E_49E_50I_52G_53H_54G_55F_67L_, Q9UKT9 (peptide)
chain: FECEICGHGFTQKGNLLRHIKL
B16: 46F_47T_49E_50I_52G_53R_54L_55F_67L_, Q9UKT9 (peptide)
chain: FTCEICGRLFTQKGNLLRHIKL
B17: 46L_47W_49N_50Q_52G_53F_54P_55C_67L_, Q9UKT9 (peptide)
chain: LWCNQCGFPCTQKGNLLRHIKL
B18: 46F_47Y_49P_50Q_52G_53A_54W_55F_67L_, Q9UKT9 (peptide)
chain: FYCPQCGAWFTQKGNLLRHIKL
B19: 46F_47E_49N_50V_52G_53A_54H_55F_67L_, Q9UKT9 (peptide)
chain: FECNVCGAHFTQKGNLLRHIKL
B20: 46F_47L_49D_50V_52G_53A_54C_55F_67L_, Q9UKT9 (peptide)
chain: FLCDVCGACFTQKGNLLRHIKL
B21: 46F_47W_49P_50I_52G_53R_54E_55F_67L_, Q9UKT9 (peptide)
chain: FWCPICGREFTQKGNLLRHIKL
B22: 46F_47L_49P_50V_52G_53A_54G_55F_67L_, Q9UKT9 (peptide)
chain: FLCPVCGAGFTQKGNLLRHIKL
B23: 46F_47G_49P_50V_52G_53A_54T_55F_67L_, Q9UKT9 (peptide)
chain: FGCPVCGATFTQKGNLLRHIKL
B24: 46F_47C_49P_50V_52G_53A_54T_55F_67L_, Q9UKT9 (peptide)
chain: FCCPVCGATFTQKGNLLRHIKL
B25: 46F_47N_49P_50V_52G_53A_54T_55F_67L_, Q9UKT9 (peptide)
chain: FNCPVCGATFTQKGNLLRHIKL
B26: 46F_47E_49P_50V_52G_53A_54T_55F_67L_, Q9UKT9 (peptide)
chain: FECPVCGATFTQKGNLLRHIKL
B27: 46F_47Q_49P_50V_52G_53A_54T_55F_67L_, Q9UKT9 (peptide)
chain: FQCPVCGATFTQKGNLLRHIKL
B28: 46F_47W_49P_50V_52G_53A_54T_55F_67L_, Q9UKT9 (peptide)
chain: FWCPVCGATFTQKGNLLRHIKL
B29: 46F_47M_49P_50V_52G_53A_54T_55F_67L_, Q9UKT9 (peptide)
chain: FMCPVCGATFTQKGNLLRHIKL
B30: 46F_47D_49P_50V_52G_53A_54T_55F_67L_, Q9UKT9 (peptide)
chain: FDCPVCGATFTQKGNLLRHIKL
B31: 46F_47F_49P_50V_52G_53A_54T_55F_67L_, Q9UKT9 (peptide)
chain: FFCPVCGATFTQKGNLLRHIKL
B32: 46F_47L_49P_50V_52G_53A_54T_55F_67L_, Q9UKT9 (peptide)
chain: FLCPVCGATFTQKGNLLRHIKL
B33: 46F_47V_49P_50V_52G_53A_54T_55F_67L_, Q9UKT9 (peptide)
chain: FVCPVCGATFTQKGNLLRHIKL
B34: 46F_47K_49P_50V_52G_53A_54T_55F_67L_, Q9UKT9 (peptide)
chain: FKCPVCGATFTQKGNLLRHIKL

Target: T1, CRBN, Q96SW2
Assay: log2 fold change of degron read counts, EGFP-low vs EGFP+ sorted cells (limma voom), compound-induced degradation; higher = more compound-induced degradation of the degron-EGFP fusion; degrons are variants of IKZF1/3 zinc finger 2; compound dose not given here
Details: Jurkat, 18 h
[1] = compound: compound 19 (5-tert-butyl-thalidomide)
[2] = compound: compound 22 (5-morpholino-thalidomide)
[3] = compound: compound 33 (diphenyl IMiD analogue)
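Further: pooled lentiviral library of zinc finger degron-EGFP fusions in mCherry-positive Jurkat cells, FACS-sorted after compound exposure, with degron abundance counted by next-generation sequencing.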

Sequence | log2 fold change of degron read counts [1] | log2 fold change of degron read counts [2] | log2 fold change of degron read counts [3] | log2 fold change of degron read counts (compound: thalidomide)
B1 | 2.02 | 2.98 | 2.65 | 3.18
B2 | 1.61 | 1.1 | 1.77 | 1.6
B3 | 2.61 | 3.07 | 1.08 | 0.503
B4 | 3.63 | 3.27 | 2.84 | 2.2
B5 | 3.65 | 3.16 | 2.16 | 2.67
B6 | 2.4 | 3.68 | 2.3 | 3.49
B7 | 2.88 | 1.73 | 1.54 | 2.15
B8 | 3.01 | 2.73 | 1.32 | 1.86
B9 | 1.73 | 1.44 | 1.25 | -0.522
B10 | 0.674 | 0.00358 | 0.721 | -0.808
B11 | 1.84 | 2.89 | 1.57 | -0.431
B12 | -2.34 | -2.37 | -2.98 | -2.66
B13 | 0.329 | -1.41 | 0.103 | -0.525
B14 | 0.228 | -1.87 | -2.21 | -2.45
B15 | -3.39 | -3.7 | -2.59 | -2.45
B16 | -2.87 | -2.3 | -0.938 | -0.343
B17 | -0.74 | -1.09 | -1.33 | -1.27

Sequence | log2 fold change of degron read counts [1] | log2 fold change of degron read counts [2] | log2 fold change of degron read counts [3] | log2 fold change of degron read counts (compound: thalidomide)
B18 | -0.595 | -1.07 | -0.405 | -1.33
B19 | -2.58 | -2.72 | -0.566 | -0.594
B20 | -1.03 | -2.05 | 0.211 | -0.875
B21 | 0.147 | -0.132 | 1.23 | -0.495
B22 | 1.38 | 0.0992 | 1.5 | 0.959
B23 | 3.66 | 2.4 | 2.06 | 1.12
B24 | 1.17 | 1.86 | 2.81 | 2.11
B25 | 1.23 | -0.0199 | 1.21 | 0.0692
B26 | -0.45 | -0.774 | 1.74 | 2.82
B27 | 0.396 | 2.89 | 2.57 | 3.79
B28 | 2.12 | 3.45 | 1.55 | 0.523
B29 | -1.09 | 0.0816 | 1.9 | 1.06
B30 | 1.07 | -0.459 | 0.762 | 1.24
B31 | 2.59 | 3.54 | 1.59 | 1.17
B32 | -1.39 | -1.44 | 0.984 | 1.09
B33 | -1.12 | 1.27 | 1.62 | 2.01
B34 | -1.61 | -2.57 | -2.5 | -0.961
